Source: PubChem BioAssay (National Center for Advancing Translational Sciences (NCATS))
In the library only some 14% were active in any assay of this set; here they are far more common.
HCMV antiviral: human cytomegalovirus inhibition; HFF cells, HCMV-luciferase reporter, 72 h; stronger effect = lower value; activity change, negative = inhibition, % at 57.5 µM; hit rate 4.5% among 410,000; AID 1259415; in the data active = activity change below about -60%; inconclusive = no clear call, values can overlap the other calls; inactive = above about -39%
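Two-dose cell screen: HFF monolayers treated with compounds and infected with luciferase-expressing HCMV at 1 PFU/cell, 72 h at 37C, then lysed for luciferase measurement.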
Sm TGR inh: blocks Schistosoma mansoni thioredoxin glutathione reductase | hit rate 3% among 360,000 | AID 485364 | purified TGR, DTNB reduction, TNB absorbance 405 nm | Q962Y6 | Potency, µM (series often up to 114 µM), for the others: top-dose activity change, negative = inhibition, most hits filed as inhibitors; also: potency is read from the fitted curve at half-maximal effect; nearly all actives have a fitted effect of over 60% in size
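First, TGR (20 nM dispensed) and NADPH were mixed with compound. Second, a 15 min room-temperature incubation followed. Third, further NADPH and then DTNB were added to start the reaction. Finally, TNB absorbance was monitored kinetically.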
Giardia FBPA inh: inhibitors of Giardia lamblia fructose-1,6-bisphosphate aldolase; purified Giardia FBPA; Potency, µM (titrated, usually from 59.6 µM), without a hit: top-dose activity, negative = inhibition, hits mostly inhibitors; hit rate 0.71% among 290,000; also: potency is read from the fitted curve at half-maximal effect; nearly all actives have a fitted effect of over 55% in size
Target sequence (A8B2U2 whole entry, looked up): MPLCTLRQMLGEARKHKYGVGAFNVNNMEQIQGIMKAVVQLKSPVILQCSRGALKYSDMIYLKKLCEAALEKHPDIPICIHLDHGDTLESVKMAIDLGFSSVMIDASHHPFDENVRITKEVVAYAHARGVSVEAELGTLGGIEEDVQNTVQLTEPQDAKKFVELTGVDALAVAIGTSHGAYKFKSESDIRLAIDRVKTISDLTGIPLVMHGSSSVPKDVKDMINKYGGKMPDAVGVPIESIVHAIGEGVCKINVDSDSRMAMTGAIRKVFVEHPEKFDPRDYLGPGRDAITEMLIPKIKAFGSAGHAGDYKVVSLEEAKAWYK
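Giardia FBPA (40 nM reagent) was preincubated 10 min at RT with compound (up to 57.5 uM final), then substrate plus GAPDH/TPI/NAD/arsenate coupling system with diaphorase/resazurin was added; resorufin fluorescence (525/598 nm) was read after 20 min.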
Pf growth 48h: inhibits P. falciparum growth in the first generation, 48 h; Potency, µM (doses to about 28.7 µM), inactives show at the top dose activity change, negative = inhibition, usual class: inhibitors; hit rate 5.9% among 310,000; P. falciparum luciferase growth in erythrocytes, 48 h; also: potency is read from the fitted curve at half-maximal effect
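Erythrocytes infected with P. falciparum carrying an integrated firefly luciferase reporter (2% hematocrit, 0.1% parasitemia final) were exposed to compounds in RPMI 1640 with 0.5% Albumax at 37 C, 5% CO2. Growth inhibition was scored as reduced luminescence.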
Pf growth 96h: inhibits malaria parasite growth, 96 h; P. falciparum luciferase reporter growth, 96 h; hit rate 6.9% among 320,000; Potency, µM (series often up to 28.7 µM), without a hit: at the top dose activity change, negative = inhibition, hits mostly inhibitors; also: potency is read from the fitted curve at half-maximal effect
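Compounds incubated with erythrocytes infected by luciferase-expressing P. falciparum (2% hematocrit, 0.05% parasitemia final) for 96 hours, 37 C in 5% CO2. Growth inhibition scored as decreased luciferase luminescence.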
* hit, by the source's call; ? = inconclusive; · = no result given; ! = a repeat was not active; [ ] = remark or other dose. Unless noted, calls follow the shape of the dose curve; as a rule, active = well fitted curve in the direction sought with a large enough effect; inconclusive = small, poorly fitted or top-dose-only effect, or another doubt; inactive = no such curve, though single readings can be large; an effect the other way counts as inactive or inconclusive. % is scaled to controls: 0 for no effect and ±100 for the full control effect.

SMILES | HCMV antiviral | Sm TGR inh | Giardia FBPA inh | Pf growth 48h | Pf growth 96h
CCCN1CCN(C(=O)CN2C(=O)COc3ccc(S(=O)(=O)N(CC)CC)cc32)CC1 | 5.6 | -6.5% | · | -2.3% | 2.94µM*
CC(C)Oc1ccc(S(=O)(=O)N2CCOCC2)cc1NC(=O)C1CCC1 | -10.2 | -2.1% | · | -11.4% | ?
CCCC(=O)Nc1ccc2nc(SCc3ccc(C)cc3)sc2c1 | -18.4 | 1.9% | · | · | ·
C=CCN1C=C2C(=O)C(C)(OC(=O)C3CCCC3)C(=O)C(c3ccccc3)=C2C=C1CCCC(=O)OC (centres undefined) | 5.3 | ? | ? | ? | ?
O=[N+]([O-])c1ccc(S(=O)(=O)NCC(c2cccnc2)N2CCOCC2)cc1 (centres undefined) | -29.9 | 0.2% | -0.1% | 26.5% | 19.4%
NC(=O)[C@H]1CC2(CC(c3cccc(NC(=O)CC(c4ccccc4)c4ccccc4)c3)=NO2)CN1C(=O)C(c1ccccc1)c1ccccc1 (some centres undefined) | 0.1 | -2.3% | -1.6% | 10.4µM* | 13.1µM*
C[n+]1c2n(c3ccccc31)N=C(c1ccccc1)CS2 | -92.3* | -6.7% | -15.0% | 2.08µM* | ?
O=C(C[n+]1cn(C(F)F)c2ccccc21)c1ccc(Br)cc1 | -14.6 | 3.98µM* | 4.0% | -6.2% | 18.1%
CC[C@]1(O)CC2CN(CCc3c([nH]c4ccccc34)[C@@](C(=O)OC)(c3cc4c(cc3OC)N(C)[C@H]3[C@@](O)(C(=O)OC)[C@H](OC(C)=O)[C@]5(CC)C=CCN6CC[C@]43[C@@H]65)C2)C1 (some centres undefined) | · | · | · | 0.477µM* | 0.849µM*
COC(=O)[C@H]1C[C@@H]1[C@H](NC(C)=O)c1ccccc1 | · | · | 0.6% | · | ·
O=c1c2c(nc3nc(CCc4ccccc4)[nH]n13)CCC2 | 19.1 | -13.2% | ? | 0.2% | ?
CCc1c(C)sc2c1CCN(Cc1cccc(OC)c1)C2c1ccccc1 (centres undefined) | -85.6* | 31.3% | · | · | ·
Cc1ccc(S(=O)(=O)c2ccc(Cl)cc2)cc1S(N)(=O)=O | 5.2 | -0.2% | 1.1% | 1.0% | ?
CC1(C)CC2CC(C)(CN2S(=O)(=O)c2cccc(C(=O)OCC(=O)NC(N)=O)c2)C1 (centres undefined) | -25.9 | 15.8µM* | · | -13.8% | -21.6%
Cc1ccc(C)c(NC(=O)Cc2nc(CCl)cs2)c1 | ? | 0.0% | -6.8% | 14.7µM* | ?
O=C(Nc1ccncc1)c1cc(S(=O)(=O)N2CCOCC2)ccc1Cl | 24.2 | 0.4% | · | ? | 2.8%
CC(C)OC(=O)c1cc(NC(=S)Nc2ccc([N+](=O)[O-])cc2)cc(C(=O)OC(C)C)c1 | -85.9* | 2.4% | -6.8% | ? | 17.1%
CC(C)OCCCNC(=O)c1c(N)n(Cc2cccs2)c2nc3ccccc3nc12 | -74.2* | 0.0% | ? | 9.28µM* | 11.7µM*
COc1ccc(Nc2nc(-c3ccccc3)nc3ccccc23)c(OC)c1 | ? | 1.8% | -0.7% | ? | ?
CN(C)c1nc(OCCNC(=O)COc2ccc(Cl)cc2Cl)nc(N2CCCCC2)n1 | 1.8 | 12.7% | 1.0% | ? | 2.62µM*
O=C(c1ccco1)N1CCC2(CC1)CCN(C(c1ccccc1)c1ccccc1)CC2 | · | · | -0.5% | · | ·
COc1cc(C(CCN2CCN(c3ccccc3)CC2)c2c(OC)cc(OC)c3c(C)cc(=O)oc23)cc(OC)c1OC (centres undefined) | -39.6 | 2.4% | -9.7% | 2.62µM* | 3.7µM*
CCOC(=O)C1CCN(c2cc3c(cc2NC(=O)c2cc(OC)ccc2Br)n(C)c(=O)n3C)CC1 | -20.0 | -2.4% | ? | ? | ?
Cc1cc(NC(=O)c2ccccc2)n(-c2nc3ccccc3[nH]2)n1 | 16.8 | -8.4% | -22.2% | -23.9% | ?
Cc1ccc(Cl)cc1N1CCN(C(=O)c2cc(S(=O)(=O)N3CCCC3)c[nH]2)CC1 | 15.5 | 6.2% | · | · | ·
SMILES | HCMV antiviral | Sm TGR inh | Giardia FBPA inh | Pf growth 48h | Pf growth 96h
Cc1ccc(-n2ncc(C(=O)N3CCN(C(=O)c4ccco4)CC3)c2C2CCN(C(=O)OC(C)(C)C)CC2)cc1C | 0.0 | ? | · | 4.65µM* | 0.1%
CC(O)c1nc2ccccc2n1C/C=C/c1ccccc1 (centres undefined) | 61.1 | -1.7% | 0.1% | -20.6% | 12.9%
Cc1cc(C)c(C)c(N=Nc2nc3ccccc3n2C)c1C | -10.1 | -1.1% | -5.2% | -79.9% | 15.4%
Cc1ccc(-n2ncc3c(Nc4ccc5c(c4)OCCO5)ncnc32)cc1Cl | -23.7 | -1.7% | · | · | ·
Cc1nn(C)c(C(=O)Sc2cccc(Cl)c2)c1[N+](=O)[O-] | -4.5 | 1.41µM* | -1.1% | 22.9% | -29.4%
COc1ccc(OC)c(Nc2nc(-c3ccncc3)nc3ccccc23)c1 | -2.6 | 7.9% | 7.0% | 1.85µM* | 1.85µM*
CCN(CC)C(=O)c1ncn2c1C(=O)NC[C@@H]2C | -21.6 | · | · | · | ·
COC(C)(C)CCCC(C)C/C=C/C(C)=C/C(=O)OC(C)C (centres undefined) | -9.6 | -12.5% | -1.4% | ? | 15.1µM*!
Cc1ccccc1NC(=O)Cc1nc(COC(=O)c2cccc(O)c2)cs1 | 82.5 | -2.5% | · | ? | -47.6%
Cc1cccc(NC(=O)C2CCCN(S(=O)(=O)c3ccc4c(c3)oc(=O)n4C)C2)c1C (centres undefined) | 14.1 | -8.1% | · | · | ·
CSc1cccc(NC(=O)CCCn2c(=O)c3cccn3c3cccnc32)c1 | 23.5 | -2.8% | 1.0% | ? | 11.1%
COc1ccc(C(=O)NCCN2CCOCC2)cc1S(=O)(=O)Nc1ccc(C)cc1 | 21.9 | 3.6% | · | -3.3% | -23.4%
O=C(NCC(NS(=O)(=O)OCC(Cl)(Cl)Cl)c1ccccc1)C(F)(F)F (centres undefined) | -74.5* | 0.5% | 5.5% | 50.3% | 23.5%
C=C1C(=O)[C@@]23C[C@H]4[C@@H]5[C@@]6(C)CCC[C@@]57[C@@H]2[C@@H](O)[C@@H]1C[C@H]3[C@H]7N4C6 | -77.0* | · | · | · | ·
CCCNC(=O)c1c(N)n(Cc2ccc3c(c2)OCO3)c2nc3ccccc3nc12 | · | 0.5% | -29.6% | ? | -2.1%[5.75 µM]
CC(=O)N1CCN(c2ccccc2NC(=O)Cc2ccc(Cl)cc2)CC1 | -16.1 | 3.8% | 0.3% | ? | ?
CC1CCCN(CCCCOc2cccc(Br)c2)C1 (centres undefined) | -12.9 | -10.6% | 10.7% | ? | ?
Cc1cccc(N2CCN(c3ncnc4onc(C)c34)CC2C)c1 (centres undefined) | -99.6* | 3.9% | · | · | ·
Cc1nn(-c2ccc(F)cc2)c(Cl)c1/C=C/C(=O)OCC(=O)Nc1c(F)c(F)c(F)c(F)c1F | -71.2* | 0.5% | -2.6% | 10.5% | -6.4%
C=C1CC(COc2ccc3c(C)c(Cl)c(=O)oc3c2)(c2ccccc2)OC1=O (centres undefined) | -98.3* | · | · | · | ·
CCOC(=O)c1cnc(-n2nc(C)cc2C)nc1N(C)C | 52.3 | -1.3% | 15.6% | ? | ·
Cc1ccc(C)c(N2CCN(C(=O)c3nn(C)c4c3CS(=O)(=O)c3ccccc3-4)CC2)c1 | -10.7 | 4.6% | -5.8% | ? | 19.7%
COc1ccc(-n2c(N)c(C(=O)NCc3ccco3)c3nc4ccccc4nc32)cc1OC | -81.0* | 39.8µM* | ? | 13.1µM* | ?
Clc1ccc(CS[C@@H](Cn2ccnc2)c2ccc(Cl)cc2Cl)cc1 | · | · | 0.7%[21.7 µM] | 5.1µM* | 2.28µM*
Fc1cccc(Nc2nc(-c3ccncc3)nc3ccccc23)c1 | 73.4 | 5.4% | 2.5% | 9.28µM* | 4.15µM*
Cc1cc(Br)c2nc(-c3ccc(F)cc3)c(Cc3cccc(Cl)c3)n2c1 | 70.7 | · | · | · | ·
COc1ccc(C(C)=O)cc1COC(=O)c1ccc(OCc2c(C)noc2C)cc1 | 19.7 | 0.0% | 0.9% | ? | 8.28µM*
CC(=O)Nc1cccc(C(=O)OC(C)C(=O)Nc2ccc(S(=O)(=O)N3CCCC3)cc2)c1 (centres undefined) | 12.3 | -2.6% | · | -4.2% | -25.5%
COc1ccccc1C1c2[nH]c3ccccc3c2C[C@H]2C(=O)N(C3CCN(Cc4ccccc4)CC3)CC(=O)N12 (some centres undefined) | -6.1 | -8.3% | 2.3% | 1.85µM* | 1.47µM*
